Source: PubChem BioAssay (National Center for Advancing Translational Sciences (NCATS))
Rows were chosen to be rich in hits. Some 3.8% of all compounds tested hit in one or more screens of this group.
HT1080 IDH1KD tx: kills HT-1080 cells with IDH1 knockdown. 360,000 compounds, 2% hits. HT-1080 IDH1 knockdown viability, ATP luminescence, 48 h. Potency, µM (doses to about 46.1 µM), usual class: cytotoxic
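In this qHTS, HT-1080 cells depleted of IDH1 are exposed for 48 h at 37 °C to compound titrations. Toxicity is scored from CellTiter-Glo luminescence, with DMSO as full viability and medium alone as none.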
HepG2 viability: counter-screen for TGF-b inhibitors: cytotoxicity in HepG2 cells; HepG2 CAGA-GFP viability, ATP luminescence, 18 h; Potency, µM (series often up to 46.1 µM), most hits filed as cytotoxic; 410,000 compounds, 0.76% hits; AID 588856
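CellTiter-Glo luminescence gave cytotoxicity after 18 hours at 37 degrees C. The cells were HepG2 CAGA-GFP in 1% FBS DMEM, stimulated with 500 pg/mL TGF-beta after compound addition. %Activity was normalised to no-cell wells (complete cell-killing) and DMSO (no toxicity), and curves were fitted and classified.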
HT1080NT lethal: kills 2HG-producing HT-1080-NT fibrosarcoma cells | Potency, µM (highest dose often 46.1 µM), actives largely listed as cytotoxic | 360,000 compounds, 1.6% hits | HT-1080-NT fibrosarcoma viability, CellTiter-Glo ATP luminescence, 48 h;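 note: NT is the 2HG producing partner of a matched IDH1 knockdown line; nearly all actives have a fitted effect of over 55% in size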
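HT-1080-NT; 750 cells/well; 5% FBS RPMI; 48 h compound, 37 degrees C; CellTiter-Glo luminescence; curve fitting and curve-class assignment.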
ATXN2 expr inh: inhibitors of ATXN2 expression | Potency, µM (doses to about 57 µM), most hits filed as inhibitors | HEK-293 ATXN2-luciferase reporter, luminescence, 24 h | AID 1745845 | 360,000 compounds, 0.72% hits; note: nearly all actives have a fitted effect of over 55% in size
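qHTS (up to 57 uM final) was run with 24 h compound exposure of reporter cells at 37 °C. Each well was multiplexed: SteadyGlo luminescence measured ATXN2-luciferase expression after a fluorogenic Gly-Phe-AFC viability readout (25 uM final).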
TGFb inhibitor: TGF-b pathway inhibition | 410,000 compounds, 1.2% hits | Potency, µM (series often up to 46.1 µM), actives largely listed as inhibitors | HepG2 CAGA-GFP TGF-b/SMAD3 reporter, GFP fluorescence, 18 h; TGF-beta stimulated, 500 pg/mL final; note: nearly all actives have a fitted effect of over 65% in size
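Read-out: total well GFP (ex488/em500-530) summed from mean per-cell fluorescence. Cells: HEPG2 CAGA-GFP, 1% FBS DMEM, 18 h at 37 degrees C with 500 pg/mL final TGF-beta. Unstimulated wells served as the full-inhibition control; stimulated DMSO wells = 0%.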
ATXN viability: cell viability loss in ATXN counter-screen; S2 cells (HEK-293 line with an ATXN2-luciferase reporter) viability, CellTiter-Fluor protease fluorescence, 24 h; Potency, µM (series often up to 56.7 µM), hits mostly cytotoxic; 400,000 compounds, 0.49% hits; note: nearly all actives have a fitted effect of over 40% in size
A number is an active result; ! = repeats disagree; [ ] = dose if it differs, or a comment. Calls come from the whole dose curve; as a rule, active = well fitted curve in the direction sought with a large enough effect; inconclusive = small, poorly fitted or top-dose-only effect, or another doubt; inactive = no such curve, though single readings can be large; an effect the other way counts as inactive or inconclusive.

How did COc1cc(C(=O)NCCc2csc(-c3ccc(Cl)cc3)n2)cc(OC)c1OC do in these assays?
HepG2 viability: inactive; ATXN2 expr inh: 20µM; TGFb inhibitor: inactive

How did COc1ccc(N/N=C/c2c(C(=O)O)ccc3ccccc23)cc1 do in these assays?
HT1080 IDH1KD tx: inconclusive; HepG2 viability: inactive; HT1080NT lethal: inconclusive; TGFb inhibitor: 2.24µM; ATXN viability: inconclusive

How did OC(c1cccnc1)c1ccc2c(c1)CN(Cc1cccc3c1OCO3)CCO2 (configuration not stated) do in these assays?
ATXN viability: inactive

Results for CCCS(=O)(=O)N1CC(=O)N(c2ccc(Cl)cc2)C(C)(C(=O)NC2CCCC2)C1 (configuration not stated) ?
HepG2 viability: inactive; TGFb inhibitor: inactive

Results for Cc1nnc(N/N=C/c2ccc(-c3ccc(Br)cc3)o2)n1N ?
HT1080 IDH1KD tx: inconclusive; HepG2 viability: inactive; HT1080NT lethal: inconclusive; ATXN2 expr inh: inactive; TGFb inhibitor: inconclusive

What do the screens show for `Cc1cc(O)cc2c1C1CCC3(C)C(O)CCC3C1C=C2` (configuration not stated)?
HT1080 IDH1KD tx: 18µM; HepG2 viability: inactive; HT1080NT lethal: inconclusive; ATXN2 expr inh: inactive; TGFb inhibitor: inactive; ATXN viability: inactive

How did CC(O)(c1ccc(F)c(F)c1)c1nc(-c2cnc3ccccc3c2)cs1 (configuration not stated) do in these assays?
HT1080 IDH1KD tx: inconclusive; HepG2 viability: inactive; HT1080NT lethal: inconclusive; ATXN2 expr inh: inactive; TGFb inhibitor: 16µM; ATXN viability: inactive

How did Cc1cc(Cl)cc(C)c1OCCNCc1ccccc1 do in these assays?
HT1080 IDH1KD tx: inconclusive; HepG2 viability: inactive; HT1080NT lethal: 18µM; ATXN2 expr inh: inactive; TGFb inhibitor: inactive; ATXN viability: inactive

What do the screens show for `O=C(NC1CC(=O)N(c2cccc(F)c2)C1)c1ccc2c(c1)OCO2` (configuration not stated)?
HepG2 viability: inactive; TGFb inhibitor: inactive

How did C=C1[C@@H](O)[C@@H]2O[C@]3(CC[C@H](/C=C/[C@@H](C)[C@@H]4CC(C)=CC5(O[C@H](C[C@@](C)(O)C(=O)OC)CC[C@H]5O)O4)O3)CC[C@H]2O[C@@H]1[C@@H](O)C[C@H](C)[C@H]1OC2(CCCCO2)CC[C@H]1C (some centres not stated) do in these assays?
HT1080 IDH1KD tx: 1.2µM; HepG2 viability: inactive; HT1080NT lethal: 0.65µM; ATXN2 expr inh: inconclusive; TGFb inhibitor: 0.89µM; ATXN viability: inconclusive

What do the screens show for `COc1ccc(OC)c(-c2cc(Cl)c3c(c2)CC(CNC(=O)c2coc4c2C(=O)CCC4)O3)c1` (configuration not stated)?
ATXN viability: inactive

How did C=CC[C@@H](CC(=O)N[C@@H](CO)Cc1ccccc1)C(=O)N[C@@H](COC(=O)[C@@H](CC=C)CC(=O)OC(C)(C)C)Cc1c[nH]c2ccccc12 do in these assays?
HT1080 IDH1KD tx: inactive; HepG2 viability: inactive; HT1080NT lethal: inactive; ATXN2 expr inh: inactive; TGFb inhibitor: inconclusive; ATXN viability: inconclusive

How did CCCCCCCCCCCCCCCCCCNc1ccn(C2OC(COP(=O)(O)OCC3OC(n4cc(F)c(=O)[nH]c4=O)CC3O)C(O)C2O)c(=O)n1 (configuration not stated) do in these assays?
HT1080 IDH1KD tx: 10µM; HepG2 viability: inactive; HT1080NT lethal: inconclusive; ATXN2 expr inh: inconclusive; TGFb inhibitor: inconclusive; ATXN viability: inconclusive

How did Cc1ccc2c(c1)[C@H]1[C@H](CO2)[C@H](c2ccccc2)[C@]2(C)C(=O)Nc3cc(F)ccc3C(=O)N12 do in these assays?
HT1080 IDH1KD tx: 8.2µM; HepG2 viability: inactive; HT1080NT lethal: inconclusive; ATXN2 expr inh: inactive; TGFb inhibitor: inactive; ATXN viability: inconclusive

How did O=C(CCCCCN1C(=O)c2cccc3cccc(c23)C1=O)NCc1cccnc1 do in these assays?
HT1080 IDH1KD tx: 2.3µM; HepG2 viability: inactive; HT1080NT lethal: 2.9µM; ATXN2 expr inh: inactive; TGFb inhibitor: inactive; ATXN viability: inactive

Results for CC1CN(S(=O)(=O)c2cc(C(=O)NCc3ccncc3)ccc2Cl)CC(C)O1 (configuration not stated) ?
HT1080 IDH1KD tx: inactive; HepG2 viability: inactive; HT1080NT lethal: inactive; ATXN2 expr inh: inactive; TGFb inhibitor: inactive; ATXN viability: inactive
